Screens as filed in PubChem.
Compounds with a hit are over-represented: about 4.2% of the library has one in this group of screens.
Cav32 inh – human Cav3.2 channel inhibition, primary screen | O95180 | Cav3.2-expressing cells, Fluo-4 calcium fluorescence FDSS; stronger effect = lower value | B-score at 10 µM | hit rate 4% among 100,000;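 active means single-dose well whose peak fluorescence ratio is a statistical outlier from its plate by either plate-standardised score or position-corrected B-score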
CD11b adhes inh – CD11b/CD18-fibrinogen binding inhibition; P05107+P11215; K562 CD11b/CD18 adhesion to fibrinogen, ATPlite luminescence; Mn2+ added to activate the integrin; inhibition, % at 10 µM; hit rate 0.54% among 93,000; AID 1497;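 active means primary inhibition of 50% or more at 10 µM, then 40% or more on retest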
Target sequence (P05107 whole entry, looked up, other chains not shown): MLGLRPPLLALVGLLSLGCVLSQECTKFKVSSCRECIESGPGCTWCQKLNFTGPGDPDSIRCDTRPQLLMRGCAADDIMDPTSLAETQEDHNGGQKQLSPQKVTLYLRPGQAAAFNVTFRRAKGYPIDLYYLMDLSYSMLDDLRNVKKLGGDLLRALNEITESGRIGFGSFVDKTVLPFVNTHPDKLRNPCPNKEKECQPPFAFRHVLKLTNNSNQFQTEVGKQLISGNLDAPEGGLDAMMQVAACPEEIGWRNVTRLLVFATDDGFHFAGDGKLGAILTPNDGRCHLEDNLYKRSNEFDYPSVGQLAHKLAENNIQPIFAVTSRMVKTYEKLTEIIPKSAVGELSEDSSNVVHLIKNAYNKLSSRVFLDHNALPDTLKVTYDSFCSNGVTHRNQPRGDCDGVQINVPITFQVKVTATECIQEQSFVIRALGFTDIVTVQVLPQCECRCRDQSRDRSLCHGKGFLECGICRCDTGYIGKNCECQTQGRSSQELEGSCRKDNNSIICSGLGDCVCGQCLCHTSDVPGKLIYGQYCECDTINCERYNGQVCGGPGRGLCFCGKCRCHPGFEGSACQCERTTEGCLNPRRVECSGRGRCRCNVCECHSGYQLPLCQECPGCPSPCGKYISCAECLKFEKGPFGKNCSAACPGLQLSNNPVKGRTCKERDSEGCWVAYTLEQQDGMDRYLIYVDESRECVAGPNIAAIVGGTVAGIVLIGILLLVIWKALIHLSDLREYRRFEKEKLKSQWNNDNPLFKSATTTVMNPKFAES
Ec RNAP inh – inhibitors of Escherichia coli RNA polymerase | P0A8V2 | E. coli RNA polymerase, fluorescence transcription assay | inhibition, %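 (tested at 10 µM)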 | hit rate 0.2% among 62,000 | AID 559; in the data active means inhibition above about 20%;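 further: 0% = enzyme without compound and 100% = no enzyme blank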
Mac1 fbg enh – CD11b/CD18-fibrinogen binding enhancement; K562 CD11b/CD18 adhesion to fibrinogen, ATPlite luminescence; AID 1499; activation, % at 10 µM; hit rate 0.07% among 93,000;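 active means 10 µM primary screen giving 50% or more activity, confirmed by 40% or more on retest at that dose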
PTK2B oligo ant – Pyk2 (human) oligomerization antagonism; Q293 cells, Pyk2 FERM NanoBiT luminescence; stronger effect = lower value; hit rate 0.83% among 99,000; z-score (the deposit names both 25 µM and 10 µM); AID 1347419;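 active means Z-score of -3 or lower, scaled per plate to the spread of control and sample wells; inactive means z-score above -3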;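 further: negative z-score means lost luminescence so less FERM oligomerization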
* marks the source's active call; other numbers are inactive results; · = not tested or not shown.

SMILES	Cav32 inh	CD11b adhes inh	Ec RNAP inh	Mac1 fbg enh	PTK2B oligo ant
Cc1ccc(C(=O)Nc2ccccc2Oc2ccccc2)cc1[N+](=O)[O-]	-4.1*	·	·	·	-1.1
O=C(Nc1ccc(OC(F)F)cc1)Nc1cccc(C(F)(F)F)c1	-0.65	-19	·	-3	-2.3
COc1cccc(C2c3c(-c4cc(Cl)c(C)cc4O)n[nH]c3C(=O)N2Cc2cccnc2)c1 (configuration not stated)	1.1	45	·	2	-3.7*
CCn1c(-c2ccc(N(C)C)cc2)nc2ccccc21	-0.53	59*	8	-2	0.22
O=C(CCC1CCCCC1)NNC(=O)NC12CC3CC(CC(C3)C1)C2	-2.6	48	·	2	0.31
CC1C(c2ccccc2)N(C)C(c2ccccc2)C(C)C1(O)C#Cc1ccccc1 (configuration not stated)	·	25	·	-1	-0.46
CCN(CC)c1ccc(C(=O)OCc2cc(=O)oc3cc(O)ccc23)cc1	-0.86	·	·	·	-3.1*
CCOc1cc(NC(=O)C2CC2)c(OCC)cc1NC(=O)c1ccccn1	0.66	7	1	1	-3.2*
O=[N+]([O-])c1ccc2nc(SCc3ccccc3Cl)sc2c1	-4.1*	·	·	·	0.7
O=C(CSc1ccc(Cl)cc1)N1CCN(c2ncc(C(F)(F)F)cc2Cl)CC1	-3.8*	72	·	-12	-0.01
CCC1CCCCN1C(=O)CSc1nc2ccsc2c(=O)n1Cc1ccccc1 (configuration not stated)	-4.9*	10	·	-3	-2.1
COc1cccc(NC(=O)C(OC(=O)/C=C/c2ccc3c(c2)OCO3)c2ccccc2)c1 (configuration not stated)	-5.1*	-1	·	1	-0.27
Cc1ccc(-n2c(CSc3nc(C)cc(C)n3)nnc2SCC(=O)Nc2nccs2)cc1	·	·	9	·	·
O=C1C2C3C=CC(C3)C2C(=O)N1/N=C/c1cc(Br)cc([N+](=O)[O-])c1O (configuration not stated)	-2.5	57*	·	-8	-0.92
CCN(CC)S(=O)(=O)c1ccc2c(c1)nc(CCC(=O)Nc1ccccc1Cc1ccccc1)n2CC	-4.4*	-2	·	0	-0.63
COc1ccc2c(c1)c(=O)c(C(=O)c1ccccc1)cn2Cc1ccc(C)cc1	-5.5*	·	·	·	·
Cc1nc(N(C)Cc2ccccc2)c2nnn(Cc3ccccc3)c2n1	-1.9	3	·	-6	-1.7
O=C(NCCNC(=O)c1cc(OCC(F)(F)F)ccc1OCC(F)(F)F)Nc1cccc(C(F)(F)F)c1	-8*	21	·	-1	-0.22
O=C(CSC1CC(=O)N(CC(c2ccccc2)c2ccccc2)C1=O)Nc1ccc(Cl)cc1 (configuration not stated)	-7.4*	·	·	·	-1.3
Cc1ccc(-c2nnn(CC(=O)N(CC(=O)NC3CCCCC3)c3cnc4ccccc4c3)n2)o1	-4.4*	·	9	·	1.6
O=C(CN(Cc1ccco1)C(=O)CNS(=O)(=O)c1ccc(Cl)cc1)NC1CCCCC1	-4.8*	0	6	5	-1.1
CCOC(=O)CCN(Cc1sccc1C)S(=O)(=O)c1ccc(F)cc1	-2.4	-2	·	0	-0.09
Cc1cc(C(=O)CN2C(=O)NC(c3ccccc3)(c3ccccc3)C2=O)c(C)n1Cc1ccccc1	-5*	·	·	·	0.1
COc1ccc(C(=O)/C=C/c2ccc(OC)c(Cn3nnc4ccccc43)c2)cc1	·	14	·	21	·
CCn1c(SCC(=O)Nc2ccccc2C)nnc1-c1ccccc1O	0.37	-66	5	0	0.79
SMILES	Cav32 inh	CD11b adhes inh	Ec RNAP inh	Mac1 fbg enh	PTK2B oligo ant
O=C(Nc1nc2n(n1)C(c1ccccc1)C=C(c1ccccc1)N2)c1ccco1 (configuration not stated)	-2.5	-2	-3	1	-0.59
COc1ccc(-c2csc(NC(C)c3nc4cc(C(=O)NCCCO)ccc4n3Cc3ccc(C)cc3)n2)cc1 (configuration not stated)	-0.33	·	·	·	·
Cc1nnc(NC(=O)CSc2cn(Cc3ccccc3)c3ccccc23)s1	-0.57	-2	-10	0	·
CC(C)C(=O)N1CCN(c2ccccc2NC(=O)Cc2ccc(Cl)cc2)CC1	-5*	-2	-4	-3	-0.41
N/C(=N\S(=O)(=O)c1ccc(Cl)s1)c1ccccc1	-5.8*	-13	5	-1	1.2
C=CCOc1cccc(C2/C(=C(/O)c3ccccc3)C(=O)C(=O)N2CCCN2CCOCC2)c1 (configuration not stated)	·	·	7	·	·
COCC(C)NC(=O)CSc1nc2ccccc2n1CCc1ccccc1 (configuration not stated)	·	11	·	-3	·
O=S(=O)(c1cccc2cccnc12)N1CCN(c2ccccc2)CC1	·	1	·	-4	-1.3
Cc1ccc(Cn2cc(SCC(=O)Nc3nccs3)c3ccccc32)cc1	-6*	18	·	-4	·
COc1ccc(-n2c(Cc3cccn3C)nnc2SCC(=O)Nc2ccc(C)cc2)cc1	-7.9*	-4	6	6	·
Cc1c(/C=N\NC(=O)C2COc3ccc(C(C)(C)C)cc3O2)c2ccccc2n1C (configuration not stated)	·	11	·	47	0.03
O=C(CSc1nc2ccccc2[nH]1)Nc1cc(C(F)(F)F)ccc1N1CCOCC1	-6.9*	19	11	-1	-2.5
COc1cc(CC2COC(c3ccc(O)c(OC)c3)C2COC(C)=O)ccc1O (configuration not stated)	-0.22	·	·	·	·
O=C(c1ccc(COc2ccccc2Br)o1)N1CCN(c2ccccn2)CC1	-3.2	·	·	·	-0.18
c1ccc(C(c2nnnn2C2CCCC2)N2CCN(c3ccccc3)CC2)cc1 (configuration not stated)	-5.1*	·	·	·	-2.1
c1ccc(-c2nc3nc4ccccc4nc3n2Cc2ccco2)cc1	-2.3	10	-1	2	0.33
CC1=C(C/C=C(\C)CCC[C@H](C)CCC[C@H](C)CCCC(C)C)C(=O)c2ccccc2C1=O	0.2	·	·	·	·
CC1=CC(C)(C)N(S(=O)(=O)c2ccc(F)cc2)c2ccc(C)cc21	-2.8	36	·	-3	-0.42
COc1cc(NC(=O)CSc2ncnc3c2cnn3Cc2ccccc2)cc(OC)c1	-0.98	64*	·	0	-1.7
CCOc1cccc(C(=O)Nc2ccc(N(CC)CC)cc2)c1	·	0	11	0	-0.8
N#CC1(Cc2ccc(Cl)cc2)c2ccccc2C=CN1C(=O)c1ccccc1 (configuration not stated)	-3.2*	2	·	-2	1.1
CC12CC(NC(=O)N1Cc1ccccc1)c1ccccc1O2 (configuration not stated)	-5.4*	14	0	-2	-0.51
O=C(CN1C(=O)C2CC=CCC2C1=O)Nc1nnc(SCc2ccc(Cl)cc2)s1 (configuration not stated)	-4.5*	22	·	-6	1
Cc1ccccc1CSCCNS(C)(=O)=O	0.56	-29	·	-7	0.54
Cc1cccc(C)c1OCc1nnc(SCC(=O)NCCc2ccccc2)o1	-5.7*	·	·	·	-2.4
CN(C)c1ccc(C2SCCN2C(=O)c2ccc([N+](=O)[O-])cc2)cc1 (configuration not stated)	·	-6	·	0	·
Cc1nc2ccccc2n1CC(=O)OCC(=O)NCCc1ccccc1	0.64	-3	·	0	0.11
Cc1sc2ncnc(SCC(=O)N3CCCC3=O)c2c1C	0.48	-10	-2	-2	0.21
O=c1ccn(-c2cccc(C(F)(F)F)c2)nc1-c1ccn(-c2ccccc2)n1	-5.7*	-2	·	6	1.1
Cc1cccc(NC(=O)CSc2nnc(-c3ccc(S(=O)(=O)N4CCOCC4)cc3)n2C)c1	1.3	-6	5	-2	0.51
